Compounds without any hit were thinned out: in the full panel of roughly 79,000, 15% have a hit. Values without a mark were called inactive. Active and inactive are the calls of the source. Cut-off read from the data, not from the text of the source: active = growth inhibition above about 70%; inactive = the rest.
Experiment: NCI Yeast Anticancer Drug Screen. Data for the cln2 rad14 strain (AID 165);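 note: 0% = growth equal to vehicle treated cultures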
Conditions: S. cerevisiae cln2 rad14 strain, at 50.0 µM, stronger effect = higher value
Protocol: Growth inhibition of yeast strains with defined genetic alterations is measured as a screen for potential anti-cancer activity. Selected strains with alterations in DNA damage repair or cell cycle control were exposed to compounds and growth inhibition was measured relative to vehicle treated controls. The strain used in this assay is cln2 rad14

SMILES | growth inhibition
CC(C)=CC(=O)N1CCN(C(=O)C=C(C)C)CC1 | 18.8%
CN(C)C=Nc1cc2c(cc1Br)-c1ccccc1C2=O | -0.45%
CCCCOC(=O)COc1ccc(OC)cc1 | -34.6%
CCOC(=O)c1ccc(N(CC(=O)O)S(=O)(=O)c2ccc(C)cc2)s1 | 16.6%
CC[N+](CC)(CC)CCO | 20.7%
O=C1C/C(=C/c2ccccc2[N+](=O)[O-])C(=O)N1c1ccccc1 | -36.1%
O=C(O)C1C=CC2OC2C1C(=O)O (stereo not given) | -31.9%
O=C(OCc1ccccc1CN1CCOCC1)c1ccccc1 | -11.9%
O=C(O)/C=C/c1ccccc1C(=O)O | -13.2%
Cc1cccc(C(C)C)c1NC(=O)C(=O)CC(=O)c1c(C)n([O-])c2ccccc2[n+]1=O | 12.2%
CCCC(=O)Oc1ccc(Cl)cc1 | 20.1%
CCC(C)OC(=O)/C=C/c1ccccc1 (stereo not given) | -0.25%
CN1C(=O)c2ccccc2Cc2c(Cl)ncnc21 | -1.45%
O=C(O)/C=C\Sc1ccccc1C(=O)O | -2.05%
O=C(Nc1nncs1)c1cccs1 | 3.35%
O=C(O)c1oc2cccc3c2c1CCC3 | -10.3%
CC(=O)Nc1ccc(S(=O)(=O)NNC(=O)NNS(=O)(=O)c2ccc(NC(C)=O)cc2)cc1 | 2.5%
CCCCCCC[CH2][Sn]1([CH2]CCCCCCC)[O]C(=O)c2cccnc2[O]1 | 10.3%
CC1(C)OC[C@@H](N)[C@@H](O)CO1 | -31.9%
C=C(C)COc1ccc2c(c1)CCC1C2CCC2(C)C1CCC2(C)O (stereo not given) | 17.6%

SMILES | growth inhibition
COc1ccc(NC(C)=O)cc1C1CCC(=O)N1 (stereo not given) | 10.1%
Cc1c([N+](=O)[O-])ccn1C | 9.25%
NC12CCC(CC1)C2 | -6.25%
Oc1ccccc1C=Nc1ccc2c(ccc3c4ccccc4ccc23)c1 | -6.65%
COCC(C)OC(=O)c1ccccc1Cl (stereo not given) | 2.65%
COCc1nc2c(=O)[nH]c(N)nc2[nH]c1=O | -0.25%
COc1ccc(N(C)CN(C)c2nc(N(C)C)nc(N(C)C)n2)cc1 | -45.4%
C=CCc1cc2c(cc1COC(C)=O)OCO2 | -36.5%
CC1C=CC(C)N(c2nnnn2C)N1c1nnnn1C (stereo not given) | -6.3%
ClC1=CC(Cl)=C2N=C(N3CCCC3)N=C3N=C(C(Cl)(Cl)Cl)N=C1N32 | -13.4%
CCCCCCCCCCCCCCCCCCNC(=O)c1c(Br)c(Br)cc(Br)c1C(=O)O | -8.35%
CSc1ccc(OC(=O)NC2CCCCC2)cc1C | 6.25%
Cc1nc2ccc(Cl)cc2c(=O)[nH]1 | -57.2%
COC1/C=C/OC2(C)Oc3c(C)c(O)c4c(O)c(c(/C=N/N5CC(C)N(C(=O)c6ccccc6)C(C)C5)c(O)c4c3C2=O)NC(=O)C(C)=C/C=C/C(C)C(O)C(C)C(O)C(C)C(OC(C)=O)C1C (stereo not given) | 24.6%
CCCCCCCC/C=C\CCCCCCCCCCCC(=O)O | -46%
COCCCNc1nc(N)c(C#N)c(C#N)c1C#N | 3.45%
Cc1ncc([N+](=O)[O-])n1CCSC(N)=O | 11.4%
CC1(C)N=C(Oc2ccccc2)n2nccc2N1 | 2.55%
O=C(CCn1[nH]c(=O)c(Cl)c(Cl)c1=O)NOCCCc1ccccc1 | -7.95%
CCCc1c(O)c(=O)c2c(OC)cc(OC)c3c4c(OC)cc(OC)c5c(=O)c(O)c(CCC)c(c1c23)c54 | 84.5% (active)
